Experiment [1] addresses T1, Aspartate--tRNA(Asp/Asn) ligase (Mycobacterium tuberculosis (strain ATCC 25618 / H37Rv)) (UniProt P9WFW3).
T1 sequence (whole entry): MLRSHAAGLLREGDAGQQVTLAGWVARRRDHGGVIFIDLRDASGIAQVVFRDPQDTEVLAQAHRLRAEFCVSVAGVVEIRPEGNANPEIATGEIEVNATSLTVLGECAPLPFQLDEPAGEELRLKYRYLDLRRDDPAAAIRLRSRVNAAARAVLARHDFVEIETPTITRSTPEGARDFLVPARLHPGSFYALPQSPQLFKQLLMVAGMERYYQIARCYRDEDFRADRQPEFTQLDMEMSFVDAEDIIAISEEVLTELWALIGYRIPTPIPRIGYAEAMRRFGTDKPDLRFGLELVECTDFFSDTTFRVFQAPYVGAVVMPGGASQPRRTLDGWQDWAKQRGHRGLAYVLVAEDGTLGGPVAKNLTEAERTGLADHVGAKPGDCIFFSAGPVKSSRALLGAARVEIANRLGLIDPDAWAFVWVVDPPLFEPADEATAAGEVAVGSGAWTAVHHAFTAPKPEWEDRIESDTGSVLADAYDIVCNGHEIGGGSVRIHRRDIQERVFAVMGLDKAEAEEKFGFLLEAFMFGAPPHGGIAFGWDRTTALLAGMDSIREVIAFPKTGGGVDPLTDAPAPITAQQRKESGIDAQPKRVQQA
The experiment can be described thus: Assay for Asp RNA synthetase-1 from Mycobacterium tuberculosis. The conditions noted are these: 30 µM. It counts as functional. More on the design: scale not given: direction of the effect not stated beside the values.

Experiment [2] concerns the target Shiga toxin 2 (Escherichia coli O157:H7) (UniProt P09385+P09386). Description: E. coli 0.157:H7 Shiga Toxin SOP - stx2 screening assay. It counts as functional. More on the design: scale not given: direction of the effect not stated beside the values. As to conditions: 30 µM.

Turning to `Cc1ccc(Cc2cnc(NC(=O)C3CNC(=O)N3)s2)cc1F` (stereo not given), the Percent Effect in experiment [1] was -6.24%; in experiment [2], -17.9%.
Taken in the same sequence, the figures for `CN(Cc1ccsc1)C(=O)Nc1cccnc1N1CCCC1` were 1.88% and -69.4%.
Taken in the same sequence, the figures for `O=C(NCCO)C1(Cc2cc(-c3ccc(F)cc3F)no2)CCOCC1` were 2.58% and 1.08%.
The matching figures for `CC(C)Cc1noc(CN(C)C(=O)C2COc3ccccc3C2)n1` (stereo not given): -1.81% and -46.4%.
On to `CC(C)Oc1cccc(C(=O)C2CCCN(C(=O)c3ccccn3)C2)c1` (stereo not given), for which the Percent Effect in experiment [1] is -1.79%; in experiment [2], 6.16%.
With `Cc1[nH]ncc1C(=O)N1CCN(CC(O)C(C)(C)C)CC1` (stereo not given), the Percent Effect is 0.878% in experiment [1] and 0.313% in experiment [2].
Taken in the same sequence, the figures for `COC(=O)c1ccc2ccn(CC3CCNC3)c(=O)c2c1` (stereo not given) were 3.08% and -45.4%.
`O=C(Nc1cccnc1)[C@H]1CO[C@H]2CCN(c3ncc(F)cn3)C[C@H]2C1`: the Percent Effect in experiment [1] was 0.524%; in experiment [2], -22.2%.
As for `COc1ccc2nnc(CCCC(=O)NCCC3=CCCCC3)n2n1`, the Percent Effect in experiment [1] was 0.319%; in experiment [2] it was -54.6%.
As for `CC(CN1CCOCC1)NCC1CCN(c2cnn(C)c(=O)c2)CC1` (stereo not given), the Percent Effect in experiment [1] was 2.84%; in experiment [2] it was -6.71%.
Taken in the same sequence, the figures for `Cc1cnn(CC2CCCN2C(=O)c2cc(C)no2)c1` (stereo not given) were -4.16% and 16.5%.
For the molecule `CC(C)CN1CCN(C(=O)NCc2cccnc2-n2cccn2)CC1`, the figures for the Percent Effect in experiment [1] and in experiment [2] were -1.98% and -22.5%, respectively.
The matching figures for `CCS(=O)(=O)N1C[C@@H](OCc2cccnc2)[C@H]2OCCC[C@H]21`: 3.4% and 5.21%.
As for `Cc1nc(C)n(CC2CCCN(c3ncnc4c3CCC4)C2)n1` (stereo not given), the Percent Effect came to 2.14% in experiment [1] and 15.3% in experiment [2].
Take `COc1ccc(CCN2CCCC(CN(C)Cc3ccc(C)o3)C2)cc1` (stereo not given): the Percent Effect in experiment [1] was -1.25%; in experiment [2] it was -11.5%.
Regarding `CC(C)n1ccnc1CN1CCCN(C(=O)COC2CCCC2)CC1`, the Percent Effect in experiment [1] is -1.67%; in experiment [2], -3.07%.
The matching figures for `CN(Cc1cscn1)C1CCCN(Cc2noc(C3CC3)n2)C1` (stereo not given): -2.67% and 0.508%.
`O=C(c1cnco1)N1CCCC(Cc2nccs2)C1` (stereo not given): the Percent Effect is 1.57% in experiment [1] and -2.47% in experiment [2].
Take `O=C(O)C1(Cc2cc(-c3cccc(F)c3)no2)CCOCC1`: the values for the Percent Effect in experiment [1] and in experiment [2] were -1.59% and 9.34%, respectively.
Taken in the same sequence, the figures for `Cc1cccc(CN2C[C@@H]3CN(C(=O)NC(C)C)C[C@@H]3C2=O)c1` were 0.565% and -52.1%.
For the molecule `Cc1ccc(CC(=O)NCCCNS(C)(=O)=O)cc1`, the Percent Effect in experiment [1] was 2.46%; in experiment [2] it was -16.3%.
As for `CCCNC(=O)c1ccc(NC(=O)c2cccc(OCC)c2)cc1`, the results for the Percent Effect in experiment [1] and in experiment [2] were 2.98% and -85.2%, respectively.
The matching figures for `Cc1cc(C(=O)NCCN2CCCC(C)C2)nn1C` (stereo not given): -4.16% and 11.8%.
The matching figures for `Cc1c[nH]cc1C(=O)N1CCN(CCc2cccs2)CC1`: -4.34% and -33.2%.
Take `O=C1CCCN1Cc1ncn2c1CN(C(=O)c1cccc(F)c1)CCC2`: the Percent Effect in experiment [1] is -3.2%; in experiment [2], 3.75%.
The matching figures for `Cc1ncsc1-c1nnc(C2CCN(Cc3ccc(F)cc3)CC2)o1`: 4.24% and -43.6%.
Taken in the same sequence, the figures for `Cc1cccc(N2CCN(C(=O)Nc3cnn(CC(N)=O)c3)CC2)c1` were -2.01% and -45.6%.
As to `COc1cccc(C(=O)N2CCCC(C(=O)CCc3ccccc3)C2)c1` (stereo not given), the Percent Effect in experiment [1] is 4.2%; in experiment [2], -7.01%.
Taken in the same sequence, the figures for `Cc1noc(CN(Cc2ccc3c(c2)OCO3)C2CCCC2)n1` were 1.87% and 30.6%.
As for `COc1ccccc1-c1cc(C(F)(F)F)c2c(C)nn(CC(=O)O)c2n1`, the Percent Effect in experiment [1] was 3.1%; in experiment [2], -13.7%.
Taken in the same sequence, the figures for `c1ccc(Cn2ccnc2CN2CCOC(Cn3cccn3)C2)cc1` (stereo not given) were -3.22% and 8.78%.
The matching figures for `c1ccc(-c2cnc(CN3CCn4c(nnc4C4CC4)C3)o2)cc1`: 0.278% and 23.8%.
Regarding `Cc1nc(O)c2nnn(C[C@H]3CCCN3C(=O)C(C)(C)C)c2n1`, the Percent Effect in experiment [1] was 5.78%; in experiment [2], -7.47%.
Taken in the same sequence, the figures for `CC(C)Oc1ncccc1CNC(=O)c1cc[nH]n1` were -1.4% and 18.4%.
Regarding `Cc1nc(C2CCCN2Cc2nnc(C3CC3)o2)no1` (stereo not given), the Percent Effect in experiment [1] turned out to be 1.34%; in experiment [2], 20%.
With `Cc1cnc2c(S(=O)(=O)NCC3CCN(C4CC4)C3)cccc2c1` (stereo not given), the Percent Effect in experiment [1] stood at 3.65%; in experiment [2] it was 25.5%.
Taken in the same sequence, the figures for `O=C(CN1CCC(c2ccnn2CCO)CC1)NCC1CC1` were -6.54% and -19.2%.
As for `O=C(c1ncccn1)N1C[C@H]2CCC[C@@]2(COCC2CCOCC2)C1`, the values for the Percent Effect in experiment [1] and in experiment [2] were -6.49% and -2.7%, respectively.
Taken in the same sequence, the figures for `O=C(CCOc1cccc(F)c1)N1CCCC(n2cncn2)C1` (stereo not given) were -2.92% and 5.88%.
As for `CCn1cnnc1CNC(=O)CCC(=O)c1ccc2c(c1)OCCO2`, the Percent Effect in experiment [1] is 4.55%; in experiment [2] it was 13.7%.
Taken in the same sequence, the figures for `Fc1cccc(-c2nc(CN3CCn4c(nnc4C4CC4)C3)co2)c1` were 6.1% and -39.6%.
On to `O=C(NCCn1ccc(-c2ccccn2)n1)C1CC1`, for which the Percent Effect in experiment [1] is 2.14%; in experiment [2] it was -6.67%.
Taken in the same sequence, the figures for `O=C(CN1CCCC1Cn1cccn1)NC1CCOCC1` (stereo not given) were -1.71% and 13.3%.
The matching figures for `CC(C)(C)OC(=O)N1CCCc2ccc(NCc3ncc[nH]3)cc21`: 5.68% and -52.5%.
With `CSCC(CCO)NC(=O)Nc1cccc(Br)c1` (stereo not given), the figures for the Percent Effect in experiment [1] and in experiment [2] were 8.05% and -15.3%, respectively.
The matching figures for `Cc1cc(C)n(CCCNC(=O)C(C)NC(=O)c2ccccc2Cl)n1` (stereo not given): 1.92% and -4.43%.
In the case of `O=C(CCc1nc2cccnc2[nH]1)Nc1cccnc1`, the Percent Effect in experiment [1] was -1.77%; in experiment [2], -77.4%.
Taken in the same sequence, the figures for `CCn1cnnc1CNC(=O)N(C)Cc1ccc(F)c(F)c1` were -2.12% and 18.2%.
Regarding `CCN(CCn1cccn1)Cc1nc(-c2ccccc2F)oc1C`, the Percent Effect was -0.808% in experiment [1] and -3.06% in experiment [2].
Taken in the same sequence, the figures for `O=C(c1ccc[nH]1)N1CCCC(c2cc(C(F)(F)F)[nH]n2)C1` (stereo not given) were 3.68% and 36.4%.

For the origin of these results see ChEMBL document CHEMBL3988442, “University of Dundee, Small-Polar-MMV Screening Library” (2021).
